{"source": "PubChem BioAssay (NCI)", "note": "About 83,000 compounds went through this panel and 20% of them were active in at least one assay; those are over-represented in the sample as a whole.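 Single-concentration screen, 48 h exposure, 96-well plates. Endpoint: percent growth. Below 10 = active.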 A number with no mark means an inactive call. Calls of active or inactive are those of the source.", "data": [{"system": "CAKI-1 renal", "test": "NCI-60 one-dose screen, 48 h (100 = growth as untreated, 0 = no growth, -100 = all killed)", "conditions": "10 µM unless noted", "values": [{"smiles": "O=[N+]([O-])c1cc(CCl)ccc1OCCBr", "growth": "92%"}, {"smiles": "O=C1COCCN1c1ccc(Nc2nc(Cl)nc(N3CCOCC3)n2)cc1", "growth": "89.2%"}, {"smiles": "O=C(OCc1ccc2c(Cl)cc(Cl)c(O)c2n1)N1CCNCC1", "growth": "27%"}, {"smiles": "Cc1ccc(S(=O)(=O)NCCCNc2nccc(-c3c(-c4cccc(F)c4)nc4occn34)n2)cc1", "growth": "53.4%"}, {"smiles": "COc1cc(Cl)cc(-c2nn(C(=O)NS(=O)(=O)c3ccccc3)cc2-c2ccncc2)c1", "growth": "80.9%"}, {"smiles": "Cn1cc(-c2noc(-c3cn(C)c4ncccc34)n2)c2cc(Cl)ccc21", "growth": "86.6%"}, {"smiles": "CC(C)CSc1ncnc2nc[nH]c12", "growth": "98.6%"}, {"smiles": "Cc1cnc([C@]23CC[C@@H](C)[C@H](C)[C@H]2C2=CC[C@@H]4[C@@]5(C)Cc6c([nH]c7ccccc67)C(C)(C)[C@@H]5CC[C@@]4(C)[C@]2(C)CC3)o1", "growth": "49.7% [100 µM]"}, {"smiles": "CC1(C)CC[C@]2(C(=O)O)CC[C@]3(C)C(=CC[C@@H]4[C@@]5(C)C/C(=C/c6ccco6)C(=O)C(C)(C)[C@@H]5CC[C@]43C)[C@@H]2C1", "growth": "-35% [100 µM] (active)"}]}, {"system": "A498 renal", "test": "NCI-60 one-dose screen, 48 h (100 = growth as untreated, 0 = no growth, -100 = all killed)", "conditions": "10 µM unless noted", "values": [{"smiles": "O=C(Nc1cccc(F)c1)c1cc(=O)[nH]c2cc(Br)ccc12", "growth": "30.8%"}, {"smiles": "COC(=O)[C@]12CCC(C)(C)C[C@H]1C1=CC[C@@H]3[C@@]4(C)C/C(=C/c5cccnc5)C(=O)C(C)(C)[C@@H]4CC[C@@]3(C)[C@]1(C)CC2", "growth": "-69.8% [100 µM] (active)"}, {"smiles": "N#C/C(C(=O)c1ccccc1)=C1/C(=O)Nc2ccc(Br)cc21", "growth": "96.8%"}, {"smiles": "COc1ccc(-c2cc(-c3ccc(Cl)cc3)nc(NCCCCNc3ccnc4cc(Cl)ccc34)n2)cc1", "growth": "3.15% (active)"}, {"smiles": "CCCSc1nc(N)nc2nc[nH]c12", "growth": "123%"}, {"smiles": "CCN(CC)c1ccc2cc(NC(=O)OCCNC(=O)CCNC(=O)[C@H](CC(C)C)NC(=O)C(C)(C)NC(=O)C(C)(C)NC(=O)[C@H](CC(C)C)NC(=O)CCNC(=O)C(C)(C)NC(=O)[C@H](CC(C)C)NC(=O)CCNC(=O)[C@@](C)(CC)NC(=O)[C@H](C)NC(=O)CCNC(=O)C(C)(C)NC(=O)[C@H](C)NC(=O)[C@@H]3CCCN3C(=O)[C@@](C)(CC)NC(=O)[C@H](Cc3ccccc3)NC(=O)C3CCCN3C(=O)C(C)(C)NC(=O)C3CCCN3C(=O)C(C)(C)NC(C)=O)c(=O)oc2c1", "note": "(some centres not stated)", "growth": "-98.5% (active)"}, {"smiles": "C=C(C)[C@@H]1CC[C@]2(C(=O)N3CCN(C)CC3)CC[C@]3(C)[C@H](CC[C@@H]4[C@@]5(C)C/C(=C/c6ccncc6)[C@H](O)C(C)(C)[C@@H]5CC[C@]43C)[C@@H]12", "growth": "-28.9% [100 µM] (active)"}, {"smiles": "CC[C@@](C)(NC(=O)[C@H](C)NC(=O)CCNC(=O)C(C)(C)NC(=O)[C@H](C)NC(=O)[C@@H]1CCCN1C(=O)[C@@](C)(CC)NC(=O)[C@H](Cc1ccccc1)NC(=O)C1CCCN1C(=O)C(C)(C)NC(=O)C1CCCN1C(=O)C(C)(C)NC(C)=O)C(=O)NCCC(=O)N[C@@H](CC(C)C)C(=O)NC(C)(C)C(=O)NCCC(=O)N[C@@H](CC(C)C)C(=O)NC(C)(C)C(=O)NC(C)(C)C(=O)N[C@@H](CC(C)C)C(=O)NCCC(=O)NCO", "note": "(some centres not stated)", "growth": "-97.4% (active)"}, {"smiles": "C#C[C@]1(O)CC[C@H]2[C@@H]3CC=C4c5nc(Nc6ncccn6)sc5CC[C@]4(C)[C@H]3CC[C@@]21C", "growth": "34.4%"}, {"smiles": "CC(C)(C)c1cc(C(=O)N2CCC(C(=O)NCCN)CC2)cc(C(C)(C)C)c1", "growth": "56.6%"}, {"smiles": "CCOC(=O)/C(C#N)=C(\\C)CCc1ccccc1", "growth": "77.9%"}, {"smiles": "COc1ccc2c3ccnc(C(F)(F)F)c3n(CCCCN)c2c1", "growth": "17%"}, {"smiles": "O=C(O)c1cccc(CN2CCN(c3cc4c(cc3F)c(=O)c(C(=O)O)cn4C3CC3)CC2)c1O", "growth": "106%"}, {"smiles": "CCN(CC)c1ccc2cc(C(Nc3ccc(Br)c(C(F)(F)F)c3)c3nnnn3C(C)(C)C)c(=O)oc2c1", "note": "(configuration not stated)", "growth": "67.6%"}, {"smiles": "O=C(NCCCNC(=O)OCc1ccc2c(Br)cc(Br)c(O)c2n1)OCc1ccc2c(Br)cc(Br)c(O)c2n1", "growth": "-2.82% (active)"}, {"smiles": "C[N+](C)(C)c1ncnc2[n-]cnc12", "growth": "81.5%"}, {"smiles": "O=S(=O)(c1ccc(N/N=C\\c2ccccc2Cl)cc1)c1ccc(N/N=C/c2ccccc2Cl)cc1", "growth": "94.2%"}, {"smiles": "CCCOc1ccc(-c2nc(-c3ccc(N)cc3)cs2)cc1", "growth": "215%"}]}]}
